Measured values from PubChem BioAssay AID651599 (National Center for Advancing Translational Sciences (NCATS), 2012).
Records with an inconclusive call do not appear. Activity calls are given as the source filed them. Calls follow the shape of the dose curve; as a rule, active = well fitted inhibition curve with a large enough effect; inconclusive = small, poorly fitted or top-dose-only effect; inactive = no such curve, though single readings can be large or run the other way.

The compounds below were run against Tumor susceptibility gene 101 protein (Homo sapiens) (UniProt Q99816) (assay: qHTS Assay for Iinhibitors of HIV-1 Budding by Blocking the Interaction of PTAP/TSG101: Hit Validation in TR assay). Conditions: Tsg101 binding domain + Texas Red-labeled PTAP peptide, fluorescence polarization, 20 min; series mostly up to 57.5 µM; activity change, negative = inhibition: at the top concentration.
Chain of Tumor susceptibility gene 101 protein (Homo sapiens) (Q99816 whole entry, looked up, the tested form may be a part): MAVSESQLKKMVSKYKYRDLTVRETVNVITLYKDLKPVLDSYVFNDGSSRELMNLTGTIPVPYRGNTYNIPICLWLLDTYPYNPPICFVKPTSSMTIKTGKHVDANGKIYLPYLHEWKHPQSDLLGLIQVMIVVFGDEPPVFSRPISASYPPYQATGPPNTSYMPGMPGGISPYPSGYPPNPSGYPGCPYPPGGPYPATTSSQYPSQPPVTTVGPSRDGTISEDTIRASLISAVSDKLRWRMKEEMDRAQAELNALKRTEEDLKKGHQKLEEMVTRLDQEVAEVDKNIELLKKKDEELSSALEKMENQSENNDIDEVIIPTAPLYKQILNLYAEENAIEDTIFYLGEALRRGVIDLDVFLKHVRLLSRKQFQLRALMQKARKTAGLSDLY
Outline: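 Texas Red-PTAP peptide (50 nM) binding to Tsg101 binding domain (10 uM), both final, in pH 7.5 HEPES buffer, read as polarization after 20 min at room temperature; compounds pinned before peptide addition.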
% is scaled to controls: 0 for no effect and ±100 for the full control effect; potency is read from the fitted curve at half-maximal effect.

SMILES	activity change, negative = inhibition	Potency
Nc1c(C(=O)C2CC2)sc2nc(-c3ccccc3)cc(C(F)(F)F)c12	19.3% (inactive)	
COc1ccc(N(C(=O)c2snc(C(N)=O)c2N)C(C(=O)NC2CCCC2)c2ccc3ncccc3c2)cc1 (centres undefined)	-5.82% (inactive)	
COCCCNC(=O)c1ccc2c3c(onc13)-c1ccccc1C2=O	0.569% (inactive)	
O=C(c1ccccc1)c1ccc(O)cc1O	-21.9% (inactive)	
Cc1nc2ccccc2n2c(O)c(CC(=O)O)cc12	17.7% (inactive)	
Nc1ccc2c3c(cccc13)-c1ccccc1-2	-5.02% (inactive)	
O=C1Nc2ccccc2/C1=C/c1cnc(-c2ccccc2)[nH]1	-19.2% (inactive)	
NS(=O)(=O)c1ccc(N=Nc2c[nH]c(=O)c(O)c2)cc1	22.4% (inactive)	
Cc1cc(=O)c2c([nH]1)c(C)cc1[nH]c(C)c(C)c12	7.34% (inactive)	
CC(C)CSC1=NSC2=NC(=O)/C(=C\c3coc4ccccc4c3=O)C(=N)N12	34.4% (inactive)	
Cc1ccc(OC(=O)c2ccc3nc(C)sc3c2)cc1	21% (inactive)	
O=C(CC1CC2CCC1C2)NCc1cccs1 (centres undefined)	-6.04% (inactive)	
O=C(O)[C@@H]1[C@H]2C[C@H]3c4[nH]c5ccccc5c4CCN3C[C@@H]2CC[C@@H]1O		13 µM (active)
CN1CC=C2C(C#N)=C(N)C(C#N)(C#N)[C@H](c3ccoc3)[C@H]2C1	2.73% (inactive)	
O=C(O)c1ccccc1C1=Nc2ccc(O)cc2Oc2cc(O)ccc21	-18.3% (inactive)	
O=C1Nc2ccc(F)cc2C12Nc1ccccc1-c1nnc(SCc3ccccc3)nc1O2 (centres undefined)	-29.8% (inactive)	
CCN(CC)c1ccc2cc(C(=O)NNC(=O)c3ccc(S(=O)(=O)N4CCCCC4)cc3)c(=O)oc2c1	9.6% (inactive)	
CN1/C(=C\C=C2/C(=O)Oc3ccccc3C2=O)C(C)(C)c2ccccc21	14.8% (inactive)	
COc1ccc(OC)c2c1C(=O)c1ccccc1C2=O	36.9% (inactive)	
CCC(=O)Nc1ccc(NC(=O)C23CC4CC(CC(C4)C2)C3)cn1	-12.7% (inactive)	

SMILES	activity change, negative = inhibition	Potency
CN(C)c1ccc(/C=C(\C#N)C(=O)Nc2nc3c(s2)CCN(Cc2ccccc2)C3)cc1	28.5% (inactive)	
CCOc1cc(/C=C(\C#N)c2nc(-c3cccs3)c(NC(C)=O)s2)ccc1O	-11.2% (inactive)	
O=C(O)c1ccccc1-c1ccc(/C=C/c2cc(C(F)(F)F)[nH]c(=O)n2)o1	14.9% (inactive)	
COc1ccccc1N1C(=O)C2C(C(=O)c3ccccc3)=NN(c3ccc(C)cc3)C2C1=O (centres undefined)	24.6% (inactive)	
CCOC(=O)c1cc2n(c1/N=C/N(C)C)-c1ccccc1C2=O	43.3% (inactive)	
CCCN1C(=O)/C(=C/C=C2\N(CC)c3ccccc3C2(C)C)SC1=S	-24.8% (inactive)	
CC(=O)c1ccc2c(c1)c(C#N)c1ccccc1[n+]2[O-]	-2.93% (inactive)	
CCCn1c(O)c(N=Nc2ccc3ccccc3n2)c2ccccc21	-12.6% (inactive)	
O=c1c(/C=C(\O)c2ccccc2)nc2ccccc2n1-c1ccccc1	10.3% (inactive)	
COc1cc(-c2cc(-c3ccc(N)cc3)[nH]c(=O)c2C#N)cc(OC)c1OC	-7.76% (inactive)	
COc1cc(OC)c(-c2c3cc(O)c(=O)cc-3oc3cc(O)c(O)cc23)cc1OC	-25.9% (inactive)	
N=c1c(S(=O)(=O)c2ccc(Br)cc2)cc2c(=O)n3ccccc3nc2n1Cc1ccccc1	-0.502% (inactive)	
Cc1ccc(C(=O)Nc2ccc(C(=O)O)cc2)cc1S(=O)(=O)NCc1ccccc1	174% (inactive)	
CC(C)c1nnc(N2C(=O)C(O)=C(C(=O)c3cccs3)C2c2ccccc2)s1 (centres undefined)	26.3% (inactive)	
Cc1ccc(-c2cccc(NC(=O)C3C4C=CC(C4)C3C(=O)O)c2)o1 (centres undefined)	-5.45% (inactive)	
CC1CCN(c2ccc3c(c2)S(=O)(=O)c2ccccc2C3=O)CC1	-17.4% (inactive)	
COc1ccc(OC)c(/C=C(\C#N)c2nc3ccccc3c(=O)[nH]2)c1	27.1% (inactive)	
Nc1cccc2c(O)cc(S(=O)(=O)O)cc12	28.4% (inactive)	
CCOc1ccc2nc3cc(NCc4ccc(OC)cc4)ccc3c(N)c2c1	15.8% (inactive)	
